# According to PubChem BioAssay (NCATS):
# Where “and” joins values, the source holds several entries; their conditions need not be identical. Equal values may be shown once. A number with no mark means an inactive call. Records with an inconclusive call do not appear. Calls of active or inactive are those of the source. Unless noted, calls come from the whole dose curve; as a rule, active = well fitted curve in the direction sought with a large enough effect in the repeat runs; inconclusive = weak or mixed curves; inactive = no such curve, though single readings can be large; an effect the other way counts as inactive or inconclusive.
# Tested on: not listed separately
# Assay: qHTS assay for small molecule agonists of the antioxidant response element (ARE) signaling pathway measured by Nrf2-dependant transcriptional activity - cell viability counter screen (AID 720653); note: % is set by controls: 0 for no effect and ±100 for the full control effect
# Conditions: ARE-bla HepG2 viability, CellTiter-Glo ATP luminescence, 16 h; hits give low values
# Method in brief: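 Cytotoxicity counter screen: intracellular ATP quantified by CellTiter-Glo luminescence in the same ARE-bla HepG2 plates, after 16 h compound exposure and a 2 h beta-lactamase substrate step.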
row,Structure (SMILES),max response
1,CC(C)NC(C)C,-19.4%
2,C[C@]12CCC(=O)C=C1CC[C@@H]1[C@@H]2CC[C@]2(C)C(=O)CC[C@@H]12,3.62% and -13.2%
3,O=C(O)CCCc1ccc(N(CCCl)CCCl)cc1,-0.747% and 2.01%
4,Nc1ccccc1,-9.58%
5,CC(C)c1cccc(C(C)C)c1O,-3.43%
6,CCCC(C)(COC(N)=O)COC(N)=O,2.78% and -4.68%
7,CCC(C)(C)c1ccc(O)cc1,-17% and -1.76%
8,COc1cc(OC)c(OC)cc1C=O,3.08%
9,COC(=O)C(c1ccccc1)C1CCCCN1 (stereo not given),3.62% and -0.896%
10,C[C@]12CCC(=O)C=C1CC[C@@H]1[C@@H]2CC[C@@]2(C)[C@H]1CC[C@]2(C)O,11%
11,COP(=S)(OC)Oc1ccc(SC)c(C)c1,-8.21% and -17%
12,Nc1ccccc1C(=O)O,1.19%
13,Oc1ccc(Cl)cc1,-5.13%
14,NCCc1ccc(O)cc1,13.6%
15,O=P1(N(CCCl)CCCl)NCCCO1 (stereo not given),1.71% and -4.84%

# Biological target: Hexokinase-4 (Homo sapiens) + Glucokinase regulatory protein (Homo sapiens) (UniProt P35557+Q14397)
# Sequence (P35557 whole entry, looked up): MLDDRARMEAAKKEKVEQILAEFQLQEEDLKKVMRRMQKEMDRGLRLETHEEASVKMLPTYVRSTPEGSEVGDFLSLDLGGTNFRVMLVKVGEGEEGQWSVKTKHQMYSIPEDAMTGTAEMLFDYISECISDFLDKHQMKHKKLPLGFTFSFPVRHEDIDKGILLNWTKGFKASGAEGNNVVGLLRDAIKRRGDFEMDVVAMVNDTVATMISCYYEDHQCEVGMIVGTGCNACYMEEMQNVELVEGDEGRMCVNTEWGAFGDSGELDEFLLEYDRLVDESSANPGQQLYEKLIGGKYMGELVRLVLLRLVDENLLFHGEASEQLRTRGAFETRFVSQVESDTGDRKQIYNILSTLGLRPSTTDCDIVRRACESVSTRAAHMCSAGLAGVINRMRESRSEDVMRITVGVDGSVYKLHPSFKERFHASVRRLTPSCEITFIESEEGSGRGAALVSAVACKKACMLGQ
# Sequence (Q14397 whole entry, looked up): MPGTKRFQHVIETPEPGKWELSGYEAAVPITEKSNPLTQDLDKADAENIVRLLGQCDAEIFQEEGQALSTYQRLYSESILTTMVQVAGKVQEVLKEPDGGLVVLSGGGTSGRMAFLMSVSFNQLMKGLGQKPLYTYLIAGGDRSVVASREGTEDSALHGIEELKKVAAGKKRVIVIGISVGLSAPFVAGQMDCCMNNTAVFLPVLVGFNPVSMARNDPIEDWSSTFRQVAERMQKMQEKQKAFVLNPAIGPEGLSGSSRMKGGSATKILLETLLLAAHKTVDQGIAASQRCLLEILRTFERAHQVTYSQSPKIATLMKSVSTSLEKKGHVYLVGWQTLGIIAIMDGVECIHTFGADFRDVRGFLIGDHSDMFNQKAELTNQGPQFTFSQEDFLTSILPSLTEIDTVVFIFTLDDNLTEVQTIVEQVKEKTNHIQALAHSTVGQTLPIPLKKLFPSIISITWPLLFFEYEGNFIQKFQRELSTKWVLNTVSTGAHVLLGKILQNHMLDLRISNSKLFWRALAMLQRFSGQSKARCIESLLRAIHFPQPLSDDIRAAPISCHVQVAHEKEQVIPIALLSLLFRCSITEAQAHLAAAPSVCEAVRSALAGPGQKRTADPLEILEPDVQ
# Assay: qHTS assay for inhibitors of recombinant human GCK-GKRP interaction: Diaphorase-coupled assay (AID 743205; active = well fitted curve in the direction sought with a large enough effect; an effect the other way counts as inactive or inconclusive)
# Conditions: G6PDH/diaphorase resorufin fluorescence; series mostly up to 57.5 µM
# Method in brief: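 Resorufin fluorescence (525/590 nm), read each minute over 30 min, reports GCK activity coupled via G6PDH and diaphorase. Reaction: 10 nM GST-GCK, 10 nM FLAG-GKRP, 5 mM glucose, 0.4 mM ATP, 0.15 mM NADP+, 0.1 mM resazurin.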
row,Structure (SMILES),outcome
1,O=C(O)CCCc1ccc(N(CCCl)CCCl)cc1,inactive
2,CC(C)c1cccc(C(C)C)c1O,inactive
3,CN1C(=O)CCS(=O)(=O)C1c1ccc(Cl)cc1 (stereo not given),inactive
4,CC(C)N(CCC(C(N)=O)(c1ccccc1)c1ccccn1)C(C)C (stereo not given),inactive
5,O=c1[nH]oc2c1CCNC2,inactive
6,Cc1ncsc1CCCl,inactive
7,CC(C)(C)NCC(O)c1ccccc1Cl (stereo not given),inactive
8,COc1ccc2c(c1OC)C(=O)O[C@H]2[C@@H]1c2cc3c(cc2CCN1C)OCO3,inactive
9,CCC1(c2ccc(N)cc2)CCC(=O)NC1=O (stereo not given),inactive
10,NCCc1ccc(O)cc1,inactive
11,CCCCC/C=C\C/C=C\C/C=C\C/C=C\CCCC(=O)NCC(=O)O,inactive
12,C=C(C)[C@H]1CN[C@H](C(=O)O)[C@H]1CC(=O)O,inactive
13,CC(NC(C)(C)C)C(=O)c1cccc(Cl)c1 (stereo not given),inactive
14,O=P1(N(CCCl)CCCl)NCCCO1 (stereo not given),inactive
15,O=C(CCCN1CCC2(CC1)C(=O)NCN2c1ccccc1)c1ccc(F)cc1,inactive
